Only some compounds are listed: those with a hit (about 5.7% of all), similar ones and a draw of the others.
HT1080NT lethal: qHTS for induction of synthetic lethality in tumor cells producing 2HG: qHTS for the HT-1080-NT fibrosarcoma cell line; 360,000 tested, 1.6% active; HT-1080-NT fibrosarcoma viability, CellTiter-Glo ATP luminescence, 48 h; AID 686970, 2013; Potency, µM (doses to about 46.1 µM), hits mostly cytotoxic;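 further: NT is the 2HG producing partner of a matched IDH1 knockdown line; nearly all actives have a fitted effect of over 55% in size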
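Luminescent CellTiter-Glo readout after 48 hours of compound exposure at 37 degrees C defined viability of HT-1080-NT cells. Activity was normalized to DMSO wells and cell-free media wells; concentration-response curves were fitted and assigned curve classes.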
KB-3-1 tox: qHTS assay for MDR1-selective chemotherapeutics: Primary screen using the parental adenocarcinoma cell KB-3-1; KB-3-1 viability, CellTiter-Glo ATP luminescence, 72 h; Potency, µM (titrated, usually from 46.1 µM), hits mostly cytotoxic; 400,000 tested, 1.4% active; AID 1347075, 2019; further: nearly all actives have a fitted effect of over 60% in size
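Cytotoxicity measured as CellTiter-Glo luminescence after 72 h at 37 C. Compound titrations were pinned onto drug-naive KB-3-1 parental adenocarcinoma cells grown in DMEM with 10% FBS, and normalized data fitted to concentration-response curves.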
KB-V1 cytotox: qHTS assay for MDR1-selective chemotherapeutics: Primary screen using the drug-selected MDR subline cells KB-V1; KB-V1 MDR cells viability, CellTiter-Glo, 72 h; Potency, µM (titrated, usually from 46.1 µM), actives largely listed as cytotoxic; 400,000 tested, 3.4% active; AID 1347076, 2019; further: nearly all actives have a fitted effect of over 60% in size
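Drug-selected KB-V1 cells, grown in DMEM lacking phenol red with 10% FBS, receive compound titrations; after three days at 37 degrees C, surviving cell ATP is quantified by CellTiter-Glo luminescence and responses normalized and curve-fitted.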
HT1080 IDH1KD tx: qHTS for induction of synthetic lethality in tumor cells producing 2HG: qHTS for the HT-1080-IDH1KD cell line; HT-1080 IDH1 knockdown viability, ATP luminescence, 48 h; Potency, µM (doses to about 46.1 µM), hits mostly cytotoxic; 360,000 tested, 2% active; AID 686971, 2013
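Luminescent ATP read-out (CellTiter-Glo, 10 min at room temperature) after 48 h compound exposure at 37 °C gave viability of IDH1-knockdown HT-1080 cells. Activity was normalised to DMSO and cell-free wells, then fitted as concentration-response curves.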
A number is an active result; - = inactive; ? = inconclusive; . = no result given. The call rests on the fitted dose curve; in most records, active means well fitted curve in the direction sought with a large enough effect; inconclusive means small, poorly fitted or top-dose-only effect, or another doubt; inactive means no such curve, though single readings can be large; an effect the other way counts as inactive or inconclusive.

SMILES | HT1080NT lethal | KB-3-1 tox | KB-V1 cytotox | HT1080 IDH1KD tx
CC(C)OCCCN1C(=O)c2[nH]nc(-c3ccccc3O)c2C1c1ccccc1F (stereo unspecified) | . | - | - | .
Cc1nc2ccccc2n1CC(=O)N/N=C\C=C\c1ccccc1 | - | - | 21µM | -
O=C(Cn1cc2c(n1)CCCC2)Nc1cc(C(F)(F)F)ccc1Cl | . | - | - | .
O=C(COC(=O)c1c2c(nc3ccccc13)/C(=C/c1cccc([N+](=O)[O-])c1)CCC2)NC1CCS(=O)(=O)C1 (stereo unspecified) | - | ? | 23µM | ?
O=S(=O)(N1CCN(c2nc(-c3cccs3)nc3ccccc23)CC1)C(F)(F)F | . | - | - | .
CCOC(=O)COc1ccc(Br)cc1/C=C/c1[nH]c(=O)[nH]c(=O)c1[N+](=O)[O-] | 18.4µM | - | - | ?
O=C(Nc1c(C(=O)N2CCN(c3ccccc3)CC2)oc2ccccc12)c1ccco1 | . | - | - | .
COC(=O)c1c(NC(=O)C(C)(C)C)sc2c1C(C(=O)OC)CC2 (stereo unspecified) | - | ? | 21µM | -
COc1ccc(CC(N)c2csc(NC(=O)CCc3ccccc3)n2)cc1 (stereo unspecified) | ? | - | ? | ?
COc1ccc(-n2cc(C(=O)Oc3cc(C)cc(C)c3)c3ccccc3c2=O)cc1 | . | - | - | .
COc1ccc(OC)c(CCNC(=O)c2cc3c(-c4ccccc4F)nn(C)c3s2)c1 | . | ? | - | .
O=Cc1ccc(O)c2ncccc12 | 2.3µM | 6.5µM | ? | 3.7µM
CCN1CCN(CCNC(=O)c2ccc(/C=C3\Sc4ccccc4N(Cc4ccccc4F)C3=O)cc2)CC1 | 16.4µM | - | ? | 20.6µM
Cn1nc([N+](=O)[O-])nc1S(C)(=O)=O | 16µM | ? | ? | 16µM
CCCc1nn2c(C)c(-c3ccccc3)nc2s1 | . | - | - | .
COC(=O)c1sc2cccc(F)c2c1S(=O)(=O)NCc1ccccc1Cl | . | - | - | .
CC(=O)Nc1ccc(Sc2ccc([N+](=O)[O-])o2)cc1 | 4.1µM | - | ? | 5.8µM
O=C(Oc1ccc(Cl)c2cccnc12)c1cccc([N+](=O)[O-])c1 | - | - | - | -
CCN1C(=O)[C@H]2[C@H]3[C@H](O)[C@H](O)CC(=O)[C@@H]3CC[C@H]2C1=O | - | . | . | -
O=C(C[n+]1cccc(NC(=O)c2ccccc2)c1)c1ccc(NC(=O)c2ccccc2)cc1 | - | ? | - | -
Cc1cc(C)nc(SCNC(=O)c2ccccc2)n1 | 5µM | - | - | 7.1µM
O=C(CSc1nc(=O)n(Cc2ccncc2)c2c1CCC2)Nc1ccc(F)cc1F | . | - | - | .
Clc1ccccc1-c1ccc(/C=N/n2cnnc2)o1 | - | 5.8µM | 3.3µM | -
CC1=CC(C)(C)N(S(=O)(=O)c2ccc(F)cc2)c2ccccc21 | 11µM | - | - | ?
Cc1cccc(Nc2nc(N)nc(CCl)n2)c1 | 3.7µM | ? | - | ?
OCCN=C1CCCc2c1[nH]c1ccc(Br)cc21 | - | 1µM | 0.33µM | -
CCC(=O)N1c2ccccc2CC1C(=O)NCCc1ccc(SC)cc1 (stereo unspecified) | . | - | - | .
O=[N+]([O-])c1ccccc1C=NN1CCCCCC1 | - | - | - | -
Cc1ccc(-c2nnc(-c3ccccc3)c(N3CCOCC3)n2)cc1 | - | ? | 5.8µM | -
COc1ccc(NC(=O)c2c(N)no[n+]2[O-])cc1 | 0.73µM | ? | - | 0.73µM

Assay outcomes deposited in PubChem by National Center for Advancing Translational Sciences (NCATS).
